# Screening data: PubChem BioAssay, NMMLSC
# An excerpt weighted towards active compounds, which were near 1.2% of everything screened.
# RGS16-Gao – modulators of RGS16 binding to Galphao, primary screen, biochemical, human proteins, multiplexed bead flow cytometry | Regulator of G-protein signaling 16 (Homo sapiens) + Guanine nucleotide-binding protein … | bead-based flow cytometry RGS16-Galphao binding, fluorescence; actives lie on both sides | binding response (% of control), % at 10 µM | hit rate 0.38% among 220,000 | AID 1441, 2008;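 further: Galphao activated by GDP with aluminum fluoride before binding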
# GSH fluor – compound fluorescence on glutathione beads, profiling panel, artefact control, biophysical, 488/530 nm, flow cytometry | fluorescence (KMESF) at 10 µM | GSH beads flow cytometry, compound fluorescence 488/530 nm; active compounds read high | hit rate 0.25% among 190,000 | AID 1776, 2009; in the data active means fluorescence above about 89;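 further: glutathione beads carrying GST-tagged Bcl family fusion proteins plus one bare bead set; values are compound well signal with DMSO vehicle wells as background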
# RGS7-Gao – RGS7-Galphao binding modulators, primary screen, biochemical, multiplexed bead flow cytometry; actives lie on both sides; hit rate 0.35% among 220,000; AID 1439, 2008; Guanine nucleotide-binding protein G(o) subunit alpha (Homo sapiens), P09471; binding response (% of control), % at 10 µM; in the data active means binding response below about 49% or above about 150%; inconclusive means no clear call, values can overlap the other calls; inactive means in between;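 further: fluorescent Galphao held in activated GDP-AlF4 state binding bead-coupled RGS7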
# Target sequence (P09471 whole entry, looked up): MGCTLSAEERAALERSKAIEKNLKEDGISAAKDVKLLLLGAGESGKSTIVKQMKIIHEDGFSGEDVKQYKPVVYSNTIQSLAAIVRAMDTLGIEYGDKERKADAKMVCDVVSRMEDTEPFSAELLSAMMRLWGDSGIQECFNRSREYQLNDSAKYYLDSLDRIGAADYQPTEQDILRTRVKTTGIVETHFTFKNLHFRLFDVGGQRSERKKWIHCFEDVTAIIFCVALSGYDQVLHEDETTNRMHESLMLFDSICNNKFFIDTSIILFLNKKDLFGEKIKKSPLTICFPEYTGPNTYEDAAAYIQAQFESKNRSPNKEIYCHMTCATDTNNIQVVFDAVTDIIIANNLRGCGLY
# Avidin bead fluor – green autofluorescence of compounds with avidin beads – biophysical, 488/530 nm, flow cytometry, artefact control, profiling panel; AID 1775, 2009; fluorescence (KMESF) at 10 µM; compound fluorescence 488/530 nm; active compounds read high; hit rate 0.38% among 220,000; in the data active means fluorescence above about 47
# RGS8-Gao reg – RGS8-Galphao binding modulators, primary screen, biochemical, multiplexed bead flow cytometry. Guanine nucleotide-binding protein G(o) subunit alpha (Homo sapiens), P09471. actives lie on both sides. response (percent of control binding), % at 10 µM. hit rate 0.34% among 220,000. AID 1423, 2008; in the data active means response below about 60% or above about 140%; inactive means in between;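 further: Galphao activated as the GDP aluminium fluoride complex binding bead-coupled RGS8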
# RGS4-Gao reg – modulators of RGS4 binding to Galphao, primary screen, biochemical, multiplexed bead flow cytometry; actives lie on both sides; hit rate 0.33% among 220,000; Guanine nucleotide-binding protein G(o) subunit alpha (Homo sapiens), P09471; binding response (% of control), % at 10 µM; in the data active means binding response below about 49% or above about 150%; inactive means in between;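 further: fluorescent Galphao activated with aluminum fluoride binding bead-coupled RGS4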
# RGS4-Gao HTS – modulators of RGS–Galpha-o binding, primary screen, biochemical, multiplexed beads, flow cytometry, RGS4/7/8/16/19. shares compounds with RGS16-Gao. multiplexed bead flow cytometry. RGS4–Galpha-o binding response, % at 10 µM. hit rate 99% among 1,600;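 further: fluorescently labeled Galpha-o bound to GDP with aluminium fluoride binding biotinylated RGS beads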
# Target sequence (P09471 whole entry, looked up): as above
# Target sequence (P49798 whole entry, looked up): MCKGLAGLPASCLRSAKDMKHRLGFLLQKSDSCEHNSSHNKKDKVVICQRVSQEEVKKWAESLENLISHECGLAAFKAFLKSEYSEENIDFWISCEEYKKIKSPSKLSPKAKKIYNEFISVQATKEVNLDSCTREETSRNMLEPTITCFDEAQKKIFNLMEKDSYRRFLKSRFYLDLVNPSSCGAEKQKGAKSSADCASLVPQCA
# Biotin-avidin – disruption of biotin probe capture by avidin, counter-screen for RGS protein interaction modulators, biochemical, flow cytometry, bead-based; 1,700 tested, under 10 active; inhibition, % at 10 µM; streptavidin beads, fluorescein-biotin binding; AID 1783, 2009; shares compounds with RGS16-Gao;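 active means inhibition above 50%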;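 further: median green fluorescence of gated singlet beads compared with DMSO control wells; 0% = DMSO wells and 100% = complete loss of bead fluorescence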
# RGS8-Gao confirm – RGS8-Galphao binding modulators, confirmation, biochemical, multiplexed bead flow cytometry, single concentration | shares compounds with RGS16-Gao | bead-based flow cytometry RGS8-Galphao binding, fluorescence; actives lie on both sides | binding response (% of control), % at 10 µM | hit rate 3% among 1,700 | AID 1836, 2009; in the data active means binding response below about 72% or above about 130%; inactive means in between;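 further: Galphao activated as GDP AlF4 complex before binding bead RGS8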
# RGS7-Gao single – RGS7-Galphao binding modulators, confirmation, biochemical, multiplexed bead flow cytometry, single concentration; AID 1837, 2009; shares compounds with RGS16-Gao; response (percent of control binding), % at 10 µM; bead-based flow cytometry RGS7-Galphao binding; actives lie on both sides; hit rate 7.8% among 1,700; in the data active means response below about 75% or above about 130%; inactive means in between;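 further: fluorescent Galphao activated with GDP and aluminum fluoride binding bead-coupled RGS7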
# RGS16-Gao conf – modulators of RGS16-Galphao protein binding, confirmation, biochemical, single concentration, multiplexed bead flow cytometry | shares compounds with RGS16-Gao | bead-based flow cytometry; actives lie on both sides | hit rate 4% among 1,700 | response (% of control binding), % at 10 µM | AID 1838, 2009; in the data active means response below about 74% or above about 130%; inactive means in between;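 further: Galphao activated as the GDP aluminium fluoride complex binding bead-coupled RGS16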
# RGS4-Gao confirm – modulators of RGS4-Galphao protein binding, confirmation, biochemical, single concentration, multiplexed bead flow cytometry; shares compounds with RGS16-Gao; actives lie on both sides; binding response (% of control), % at 10 µM; hit rate 4% among 1,700; AID 1840, 2009; in the data active means binding response below about 74% or above about 130%; inactive means in between
# RGS19-Gao conf – regulators of RGS19-Galphao binding, confirmation, biochemical, single point, multiplexed bead flow cytometry; response (percent of control binding), % at 10 µM; shares compounds with RGS16-Gao; bead-based flow cytometry RGS19-Galphao binding; actives lie on both sides; hit rate 5% among 1,700; in the data active means response below about 50% or above about 160%; inactive means in between;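 further: 100% = no compound control and 0% = blank background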
# An asterisk follows results filed as active; ? = inconclusive; nt = no result given; [ ] = another dose, or the depositor's remark. Unless noted, how the calls were made is not given here.
SMILES,RGS16-Gao,GSH fluor,RGS7-Gao,Avidin bead fluor,RGS8-Gao reg,RGS4-Gao reg,RGS4-Gao HTS,Biotin-avidin,RGS8-Gao confirm,RGS7-Gao single,RGS16-Gao conf,RGS4-Gao confirm,RGS19-Gao conf
COc1ccccc1NC(=O)N1CCC(c2nc3cc(C)c(C)cc3[nH]2)CC1,111,12,104,22,104,104,nt,nt,nt,nt,nt,nt,nt
O=C(O)c1ccc(Nc2nc(-c3cccnc3)nc3ccccc23)cc1,98,18,96,6,99,96,nt,nt,nt,nt,nt,nt,nt
COc1ccc(CNC(=O)C2CCC(CNc3c(N4CCCCC4)c(=O)c3=O)CC2)cc1 (configuration not stated),14*,nt,?,0,24*,20*,nt,1,107,111,106,108,100
Cc1ccc(OCC(=O)N/N=C\c2ccncc2)c(C)c1,177*[activator],10,105,7,111,106,106*,nt,nt,nt,nt,nt,nt
Cc1cccc(C(=O)NNC(=O)C2CCCO2)c1 (configuration not stated),1.0*,24,14*,-2,12*,21*,nt,1,120,137*[activator],124,132*[activator],135
CC(=O)N(C1=C(Cl)C(=O)c2ccccc2C1=O)C1CCCCC1,3.0*,nt,?,2,54*,87,87*,nt,nt,nt,nt,nt,nt
COC(=O)c1cccnc1-n1c(=O)c2cccnc2n(Cc2cccc(C(F)(F)F)c2)c1=O,94,72,97,9,97,92,nt,nt,nt,nt,nt,nt,nt
COc1ccc(-c2csc(-c3ccccc3)n2)c(OC)c1,100,12,102,11,99,101,nt,nt,nt,nt,nt,nt,nt
N#C/C(=C\c1c(Cl)cccc1Cl)c1nc2ccccc2[nH]1,105,nt,?,9,102,101,nt,nt,nt,nt,nt,nt,nt
Cc1ccc(S(=O)(=O)N2CCN(C(=O)c3ccccc3)CC2)c(C)c1NS(C)(=O)=O,98,20,105,11,96,102,nt,nt,nt,nt,nt,nt,nt
COCC(=O)N(Cc1cc2ccc(C)cc2[nH]c1=O)c1ccc(OC)cc1,-28*,7,87,8,78,86,86*,0,104,100,102,99,103
O=S(=O)(NCc1ccccc1)c1ccc2c(c1)OCCO2,nt,17,nt,nt,nt,nt,nt,1,101,104,100,102,109
CCCNC(=O)c1ccc(CN2CCc3ccccc3C2)cc1,21*,15,22*,1,34*,16*,nt,0,98,100,100,98,102
CCN(CC)S(=O)(=O)c1ccc(Cl)c(C(=O)Oc2cccc(-c3cnc4ccccc4n3)c2)c1,93,12,99,6,97,101,nt,nt,nt,nt,nt,nt,nt
COc1ccc(/C(C)=N/OCC(=O)N2CC3(C)CC2CC(C)(C)C3)cc1 (configuration not stated),-45,13,276*[activator],1,282*[activator],304*[activator],nt,0,107,109,113,109,124
Clc1ccc(N/N=C/c2ccncc2)cc1Cl,199*[activator],11,113,7,128,109,109*,0,100,103,102,103,99
O=C(C(c1ccccc1)c1ccccc1)N1CCN(CCN2C(=O)c3cccc4cccc(c34)C2=O)CC1,103,9,nt,6,102,103,nt,-1,100,96,103,97,127
O=C(COC(=O)c1ccco1)NCc1ccc2c(c1)OCO2,30,nt,?,2,41*,34*,nt,0,112,115,110,112,98
N#Cc1ccc(NC(=S)NCCN2CCOCC2)cc1,93,17,91,8,99,90,nt,nt,nt,nt,nt,nt,nt
CCC(C)Sc1nc(O)cc(=O)[nH]1 (configuration not stated),131,21,248*[activator],239*,89,110,110*,2,98,104,100,101,88
Cc1ccc(S(=O)(=O)NCCc2nnc3ccc(SCC(=O)Nc4nc(C)cs4)nn23)cc1,102,8,99,4,101,102,nt,nt,nt,nt,nt,nt,nt
C=Cn1nc(C)c2ccccc2c1=O,17*,31,14*,0,16*,25*,nt,1,99,100,99,99,104
CC(C)(CO)CNC(=O)c1ccc(OC2CCN(C(=O)C3CC3)CC2)cc1,100,10,101,3,100,98,nt,nt,nt,nt,nt,nt,nt
Cc1cc(C)c(-c2cc(NC(=O)CSc3n[nH]c(N)n3)n(-c3ccccc3)n2)cc1C,-38*,33,-16*,-5,6.7*,-44*,nt,0,100,106,102,103,106
O=C(NC(=S)NC(c1ccccc1)c1ccncc1)c1ccccc1 (configuration not stated),98,15,98,15,97,100,nt,nt,nt,nt,nt,nt,nt
COCCN(CCOC)C(=O)COC(=O)c1ccc(Cl)c(S(=O)(=O)N(C)c2ccccc2)c1,102,11,101,5,100,102,nt,nt,nt,nt,nt,nt,nt
COCC(C)n1c(SCc2ccc(OC)c(F)c2)nc2ccccc2c1=O (configuration not stated),118,15,104,22,110,107,nt,nt,nt,nt,nt,nt,nt
